Data reported in PMC5540273 (PLoS ONE, 2017).

How the values were obtained:
Settings in all cases: concentration: 1 μM, replicates: in singlicate; n = 1
MAP4K3 = test system: MAP4K3
MAP4K4 = test system: MAP4K4
MAP4K5 = test system: MAP4K5
MAPKAPK2 = test system: MAPKAPK2
MAPKAPK5 = test system: MAPKAPK5
MARK1 = test system: MARK1
MARK2 = test system: MARK2
MARK3 = test system: MARK3
MARK4 = test system: MARK4
MAST1 = test system: MAST1
MEK1 = test system: T1, MEK1
T1 construct: gene MAP2K1

MEK2 = test system: T2, MEK2
T2 construct: gene MAP2K2

MEK3 = test system: T3, MEK3
T3 construct: gene MAP2K3

MEK4 = test system: T4, MEK4
T4 construct: gene MAP2K4

MEK5 = test system: T5, MEK5
T5 construct: gene MAP2K5

MEK6 = test system: T6, MEK6
T6 construct: gene MAP2K6

MELK = test system: MELK
MERTK = test system: MERTK
MET = test system: MET
MINK = test system: T7, MINK
T7 construct: gene MINK1
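Further: KINOMEscan kinase panel screen.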

SMILES | %Inh (MAP4K3) [%] | %Inh (MAP4K4) [%] | %Inh (MAP4K5) [%] | %Inh (MAPKAPK2) [%] | %Inh (MAPKAPK5) [%] | %Inh (MARK1) [%] | %Inh (MARK2) [%] | %Inh (MARK3) [%] | %Inh (MARK4) [%] | %Inh (MAST1) [%] | %Inh (MEK1) [%] | %Inh (MEK2) [%] | %Inh (MEK3) [%] | %Inh (MEK4) [%] | %Inh (MEK5) [%] | %Inh (MEK6) [%] | %Inh (MELK) [%] | %Inh (MERTK) [%] | %Inh (MET) [%] | %Inh (MINK) [%]
O=c1cc(N2CCOCC2)nc2n(Cc3cccc(Cl)c3Cl)c(C3CC3)nn12 [GSK2358994] | 0 | 0 | 0 | 1 | 0 | 0 | 0 | 0 | 4 | 4 | 17 | 13 | 22 | 0 | 6 | 17 | 3 | 34 | 0 | 0
O=c1cc(N2CCOCC2)nc2n(Cc3cccc4ccccc34)ccn12 [GSK2333389] | 6 | 15 | 10 | 3 | 0 | 0 | 0 | 22 | 1 | 0 | 0 | 0 | 0 | 3 | 18 | 0 | 0 | 23 | 0 | 0
Cc1ccc(NC(=O)c2ccnc(N3CCN(C)CC3)c2)cc1-c1ccc(C(=O)NCC2CC2)cc1 [GW775604] | 9 | 0 | 0 | 0 | 0 | 12 | 0 | 10 | 41 | 0 | 3 | 25 | 1 | 0 | 2 | 11 | 0 | 0 | 0 | 0
COc1ccc(CNC(=O)NC2CCN(c3ccnc(Nc4ccc(OC)cc4)n3)C2)cc1 (centres unmarked) [GSK1379727] | 0 | 0 | 0 | 20 | 0 | 0 | 0 | 0 | 0 | 0 | 0 | 0 | 0 | 17 | 37 | 0 | 4 | 16 | 0 | 4
COc1ccc(Nc2nccc(N3CCC(NC(=O)Nc4cc(C)ccc4C)C3)n2)cc1 (centres unmarked) [GSK1379741] | 0 | 0 | 0 | 14 | 0 | 0 | 0 | 0 | 0 | 9 | 0 | 0 | 0 | 14 | 44 | 0 | 0 | 24 | 0 | 0
CN(C(=O)c1ccc(-c2cc(-c3c[nH]nc3-c3ccccn3)ccn2)cc1)C1CCOCC1 [GW810083] | 0 | 9 | 0 | 0 | 0 | 9 | 36 | 0 | 30 | 38 | 0 | 0 | 14 | 0 | 5 | 0 | 41 | 0 | 0 | 8
O=C(NOCC1CC1)c1ccc(F)c(F)c1Nc1ccc(I)cc1Cl | 0 | 0 | 0 | 0 | 0 | 0 | 6 | 0 | 0 | 0 | 64 | 47 | 0 | 0 | 0 | 0 | 0 | 0 | 0 | 0
O=c1cc(N2CCOCC2)nc2n(Cc3cccc(F)c3)ccn12 [GSK2297430] | 11 | 9 | 4 | 12 | 0 | 0 | 0 | 0 | 10 | 0 | 0 | 0 | 0 | 0 | 31 | 0 | 18 | 16 | 0 | 0
COc1cc2ncn(-c3cc(OCc4sccc4Cl)c(C(N)=O)s3)c2cc1OC [GSK448459] | 50 | 0 | 99.1 | 0 | 0 | 0 | 0 | 0 | 0 | 0 | 0 | 0 | 0 | 15 | 99.8 | 0 | 0 | 23 | 8 | 50
[2H]C([2H])(c1cccc(C(F)(F)F)c1C)n1ccn2c(=O)nc(N3CCOCC3)cc12 [GSK2336394] | 0 | 6 | 0 | 22 | 0 | 0 | 0 | 0 | 2 | 0 | 0 | 0 | 0 | 35 | 1 | 0 | 0 | 0 | 0 | 0
